Assay outcomes from PubChem.
Compounds with a hit are over-represented: about 19% of the library has one in this group of screens.
IL-1B inflam inh – inhibitors of inflammasome signaling (IL-1 beta secretion) | hit rate 4.7% among 360,000 | THP-1 LPS/ATP IL-1B secretion, AlphaLISA, 16 h; stronger effect = lower value | activity change, % at 57.5 µM; in the data active means activity change below about -50%; inconclusive means mostly about -30% to -49%; further: on the % scale 0 is the no-effect control and ±100 the full control effect
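Secreted IL-1B measured by AlphaLISA bead assay after 16 h compound exposure of THP-1 cells; compounds (final up to 57.5 uM) added 1 h before LPS (250 ng/mL) and ATP (1.25 mM) stimulation; lower signal means less secretion.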
SW480 rereplic – DNA re-replication induction in SW480 cells; SW480 DNA re-replication, Hoechst DNA content imaging, 48 h; Potency, µM (series often up to 46.1 µM), for the others: top-dose re-replication activation, usual class: activators; hit rate 1.8% among 340,000; AID 624297; further: potency means the concentration at half of the fitted maximal effect; % of control where 0% means no effect; nearly all actives have a fitted effect of over 55% in size
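Image-based DNA-content assay: after two days of treatment, nuclei were labelled with the DNA dye Hoechst and imaged, and hits were compounds raising the count of nuclei showing high fluorescence intensity.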
MCF10A rerep – induces DNA re-replication in MCF 10a normal breast cells. Potency, µM (highest dose often 46.1 µM), for the others: top-dose activity, positive = re-replication, hits mostly activators. AID 624296. hit rate 2.9% among 350,000. MCF 10A DNA re-replication, Hoechst nuclear intensity, 48 h; further: potency means the concentration at half of the fitted maximal effect; % of control where 0% means no effect; nearly all actives have a fitted effect of over 50% in size
TDP1 cell noCPT – qHTS for Inhibitors of human tyrosyl-DNA phosphodiesterase 1 (TDP1): qHTS in cells in absence of CPT | DT40 Tdp1-/- hTDP1 cells, no CPT, ATP luminescence, 48 h | Potency, µM (doses to about 46.2 µM), for inactives: at the highest dose activity change, negative = growth inhibition, usual class: inhibitors | hit rate 15% among 420,000; further: potency means the concentration at half of the fitted maximal effect; on the % scale 0 is the no-effect control and ±100 the full control effect; nearly all actives have a fitted effect of over 55% in size
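Chicken DT40 Tdp1-/- cells stably complemented with human TDP1 were seeded at 400 cells/well with DMSO in place of 20 nM camptothecin. After compound pinning, cells grew at least 48 hr at 37 °C; viability read by CellTiter-Glo luminescence.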
TDP1 cell CPT – DT40-hTDP1 cell growth loss with CPT | chicken DT40 Tdp1-/-;hTDP1 cells + 20 nM CPT, ATP luminescence, 48 h | hit rate 12% among 420,000 | Potency, µM (series often up to 46.2 µM), without a hit: at the highest dose activity change, negative = growth inhibition, most hits filed as inhibitors; further: potency means the concentration at half of the fitted maximal effect; on the % scale 0 is the no-effect control and ±100 the full control effect; nearly all actives have a fitted effect of over 55% in size
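Chicken DT40 Tdp1-/- cells stably complemented with human TDP1 were seeded at 400 cells/well in medium containing 20 nM camptothecin, exposed to pin-transferred compounds, and grown at 37 °C for at least 48 hr. Viability was read as ATP luminescence.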
Chronic BCR inh – blocks chronic active B-cell receptor signaling | ABC-DLBCL IkBa-CBG/CBR reporter, luminescence ratio, 4 h | Potency, µM (series often up to 46.1 µM), for the others: top-dose activity change, negative = inhibition, usual class: inhibitors | hit rate 0.05% among 340,000; active means well fitted inhibition curve with a large enough effect in the signal ratio, with a control signal flat, not every such curve was filed as active; inconclusive means small, poorly fitted or top-dose-only effect, or effect the other way, or a change in a side signal; the % refers to the signal ratio;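 further: potency means the concentration at half of the fitted maximal effect; plate controls were basal doxycycline-induced cells for no effect and cells given 10 µM MG132 for full effect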
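Compounds up to 46 uM were incubated four hours with TMD8 cells whose green CBG68 luciferase is fused to IkappaBalpha; red CBR luminescence normalised the signal, and concentration-effect curves were fitted to fusion, red and ratio data.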
The depositor's hits bear a star; ? = inconclusive; nt = not tested or not shown; [ ] = remark or other dose. Unless noted, the call rests on the fitted dose curve; in most records, active means well fitted curve in the direction sought with a large enough effect; inconclusive means small, poorly fitted or top-dose-only effect, or another doubt; inactive means no such curve, though single readings can be large; an effect the other way counts as inactive or inconclusive.

SMILES	IL-1B inflam inh	SW480 rereplic	MCF10A rerep	TDP1 cell noCPT	TDP1 cell CPT	Chronic BCR inh
O=C(CCCSc1ccccc1)Nc1nc(-c2ccco2)c(-c2ccco2)s1	?	0%	15µM*	?	?	15%
O=C(COC(=O)c1ccc(O)cc1)Nc1ccc(N2CCCCC2)cc1	5	-8%	-1%	21µM*	?	24%
COc1cc(Cl)ccc1OCc1cc(C(=O)N2CCN(C3CCCCC3)CC2)no1	4	nt	nt	23µM*	?	nt
OC[C@@H]1CN(Cc2cccs2)C[C@H](n2cnc3c(N4CCN(c5ccccc5)CC4)ncnc32)O1	5	nt	nt	?	23µM*	nt
CC(C)c1onc(C(=O)Nc2sc3c(c2C#N)CCC3)c1[N+](=O)[O-]	57	-4%	-4%	-6%	-4%	7%
CS(=O)(=O)c1oc(-c2ccc(F)cc2)nc1S(=O)(=O)c1ccc(Cl)cc1	nt	nt	nt	0.82µM*	0.58µM*	nt
O=C(CSC1=NCCS1)Nc1nc2ccccc2s1	-74*	5%	1%	?	?	?
CCn1cc(S(=O)(=O)c2cc(C)cc(C)c2)c(=O)c2cc(F)c(N3CCOCC3)cc21	nt	nt	nt	-22%	?	nt
CCn1c2ccccc2c2cc(NC(=O)CC(C)=O)ccc21	0	-40%	?	-1%	-2%	0%
O=C(Cn1ncc(Cl)c(Cl)c1=O)Nc1ccc2c(c1)OCO2	-99*	-2%	0.73µM*	3.3µM*	7.3µM*	0%
COc1ccc(-n2c(=O)c3c(c4cc(OC)ccc4n3C)n(Cc3c(F)cccc3Cl)c2=O)cc1	nt	nt	nt	-13%	-3%	nt
CCN(Cc1ccccc1)S(=O)(=O)c1ccc(OC)cc1	-4	-11%	1%	16µM*	?	?
COc1ccc(CNC(=O)C2(c3cccs3)CCOCC2)cc1	nt	nt	nt	-28%	-3%	-1%
C[C@@H](NC(=O)c1nc[nH]c1C(=O)NCC(=O)OCc1ccccc1)c1ccccc1	15	1%	5%	-26%	-26%	2%
COc1ccc(Nc2cc(C(=O)NCCCN(C)Cc3ccccc3)c3ccccc3n2)c(OC)c1	nt	nt	nt	13µM*	15µM*	6%
Cc1ccc(C)[n+](CC(=O)c2ccc(-c3ccccc3)cc2)c1	-13	2%	?	1.8µM*	2.6µM*	-3%
CC(C(=O)Nc1cccc(S(=O)(=O)N2CCOCC2)c1)N1CCN(C)CC1 (stereo not drawn)	-1	-2%	-5%	6%	5%	1%
COc1nc2c(C)cccc2cc1-c1noc(-c2ccco2)n1	5	-1%	?	0.15µM*	-43%	?
Cn1cc(-c2nc3cnc(Oc4ccccc4)nc3n(CCC#N)c2=O)c2ccccc21	nt	nt	nt	9%	12%	nt
CC(c1ccco1)N(C(=O)C12CC3CC(CC(C)(C3)C1)C2)c1ccccn1 (stereo not drawn)	0	1%	10%	21µM*	16µM*	0%
O=C(Nc1ccc(Cl)cn1)c1ccccc1[N+](=O)[O-]	17	15µM*	?	?	?	?
Cc1ccc(NS(=O)(=O)c2cccc(C(=O)NCC(c3ccco3)N3CCCC3)c2)cc1 (stereo not drawn)	-3	?	12µM*	?	?	0%
Cc1ccc2cc(CN(C(=O)c3cccs3)c3ccccc3)c(=O)[nH]c2c1	-5	?	?	?	?	-27%
CCOC(=O)/C(C#N)=C\c1c(OCC)n(CC)c2ccccc12	-10	-6%	16%	18µM*	?	?
O=C(c1ccccc1)c1ccc2n1CC[C@H]2C(=O)O	nt	-5%[20.6 µM]	-1%[20.6 µM]	nt	nt	nt
SMILES	IL-1B inflam inh	SW480 rereplic	MCF10A rerep	TDP1 cell noCPT	TDP1 cell CPT	Chronic BCR inh
CCOC(=O)C1CCCN(C(=O)c2cnn3c(C(F)(F)F)cc(-c4ccccc4)nc23)C1 (stereo not drawn)	-9	0%	-21%	23µM*	18µM*	-1%
NC1=NC(c2ccccc2C(F)(F)F)N(c2ccc(F)c(Cl)c2)C(N)=N1 (stereo not drawn)	0	3%	5%	4.1µM*	21µM*	2%
CCCS(=O)(=O)NC(=O)C1(C)CCCN(C(=O)c2cc(OC)ccc2Br)C1 (stereo not drawn)	38	nt	nt	-2%	-4%	nt
N#Cc1ccc(C(=O)Nc2ccc(Cl)c(-c3nc4cc(Cl)ccc4o3)c2)c(F)c1	nt	nt	nt	18µM*	23µM*	nt
COc1ccc(N(C(=O)Cn2nnc(-c3ccc(F)cc3)n2)C(C)C(=O)NC2CCCC2)cc1 (stereo not drawn)	-21	?	17%	?	?	-3%
CCN(c1ccccc1)S(=O)(=O)c1nnc(NC(=O)COc2ccccc2F)s1	nt	nt	nt	-20%	-15%	nt
Nc1nccc(-c2cccs2)n1	20	2%	11%	1%	3%	5%
Cc1c(N)nc([C@H](CC(N)=O)NC[C@H](N)C(N)=O)nc1C(=O)N[C@H](C(=O)N[C@H](C)[C@@H](O)[C@H](C)C(=O)N[C@H](C(=O)NCCc1nc(-c2nc(C(=O)NCCCCN=C(N)N)cs2)cs1)[C@@H](C)O)[C@@H](O[C@@H]1O[C@@H](CO)[C@@H](O)[C@H](O)[C@@H]1O[C@H]1O[C@H](CO)[C@@H](O)[C@H](OC(N)=O)[C@@H]1O)c1cnc[nH]1	nt	nt	nt	0.94µM*	1.2µM*	nt
O=C(CSc1ccc(-c2ccncc2)nn1)N1CCN(c2ccccc2)CC1	24	1%	-2%	?	-7%	3%
O=C(NCCN1CCOCC1)c1cc2c(=O)n3ccccc3nc2n1Cc1ccccc1	25	21µM*	16µM*	-9%	-1%	-11%
CN(Cc1ccccc1)C(=O)C1CCN(S(=O)(=O)c2cc([N+](=O)[O-])ccc2Cl)CC1	?	-19%	-11%	23µM*	?	6%
Cc1ncc(CO)c(/C=N/NC(=O)c2cc3c(s2)CCCC3)c1O	90	-8%	?	7.3µM*	5.8µM*	0%
CCn1cc(C(=O)NCCc2ccc(Cl)cc2)c(=O)c2cc(S(=O)(=O)N(C)C)ccc21	6	-20%	16%	6%	3%	?
CC(=O)N1CC(=O)N=C1SCC(=O)Nc1nc(-c2ccccc2)c(-c2ccccc2)s1	-77*	2%	21µM*	13µM*	18µM*	?
